± gives the standard deviation.
Tested on: EfPiwi piRISC loaded with L1MC piRNA (26 nt)
Experiment: pre-steady-state target cleavage rate (min^-1); auxiliary factor: none (no Gtsf1); guide: L1MC piRNA 5'p-UAACUAAAUACUAUGCAAGCUGUAGG; MIWI and MILI are mouse PIWI proteins and EfPiwi is from a freshwater sponge; tags in brackets are library labels; higher = faster piRNA-guided slicing of the target
Experimental: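 Cleave-'n-Seq: a library of target RNAs (target site in constant flanks) at […] was incubated with 1 nM active freshwater sponge Ephydatia fluviatilis Piwi piRISC (synthetic 5'-monophosphorylated piRNA guide) with or without 500 nM EmGtsf1 at 33 °C for 1 min to 16 h. Uncleaved targets were sequenced and the pooled three trials fitted to a burst-and-steady-state model to give the pre-steady-state cleavage rate (min^-1). Sequence is the target site only. Fits with R² ≤ 0 are excluded.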

pre-steady-state target cleavage rate, 0.0111 ± 0.0065:
UCCUGGAUCAGCUUGCAUAGUAUUUUAGUUA

pre-steady-state target cleavage rate, 0.00517 ± 0.0042:
UCCUGGAUGAGCUUGCAUAGUAGUUAGUUA

pre-steady-state target cleavage rate, 0.00581 ± 0.0041:
UCCUGGAAGAGCUUGCAUACUAUUUAGUUA

pre-steady-state target cleavage rate, 0.00968 ± 0.0057:
UCCUGGUUACAGCUUGCAUAGUAUUUAGUUA

pre-steady-state target cleavage rate, 0.00525 ± 0.0051:
UCCUGGGACAGCUUGCAUAGUAUUUAGUUA

pre-steady-state target cleavage rate, < 0.0001:
UCCUGGAUGUCGAACGUAUGUCUUUAGUUA, UCCUGGAUGUCGAAGCAUAGUAUUUAGAUA, UCCUGGAACAGCUUGGAUUGUAUUUAGUUA, UCCUGGAUGUCGUUGCAUAGAUUUAGUUA, UCCUGGUACAGGAAGCAUAGUAUUUAGAAA, UCCUGGAACAGCUUCCAUAGUAUUUACUUA, UCCUGGAUGUCGAAGAAUAGUAUUUAGUUA, UCCUGGAUGUCGUUGCAUAGUUUUAGUUA, UCCUGGAUGUCGAACCAUAGUUUUAGUUA, UCCUGCUACAGCAUCCAUAGUAUUUAGUUA, UCCUGGAUGUGCAUGCAUAGUAUUUACUUA, UCCUGGAUGUCGAACCAUACGUAUUUAGUUA, UCCUGGAUGUCGAACCAUAGUAUUUCAGUUA, UCCUCCUACAGCUUGCAUAGUAUUGUAGUUA, UCCUGGAACAGCUUGCUAUCAUAAAUCAAA [g15:g23:cont:t1A], UCCUGGAUGUCGAACGUAUGUAUUUGAGUUA, UCCUGGAUGUCCUUGCAUAGUAUUUCAGUUA, UCCUGGAUGUCGAACGUAUGUAUAUUAGUUA, UCCUGGAUGUCGAACGUUCGUAUUUAGUUA, UCCUGGAUGUCGAUGCAUAGUAUUAUGUUA, UCCUGGAUGAGCUUGCAUCAGUAUUUAGUUA, UCCUGGAUGUCGAAGCAUAGUUUUUAGUUA, UCCUGGAUGUCGAAGCAUAGUAUAUUAGUUA, UCCUGGAUGUCCAUGCAUAGUAUUAAGUUA, UCCUGGAUGUCGAAGCAUACUAAUUAGUUA, UCCUGGAUGUCGAACGUAUCUAUUUACAUA, UCCUCCUACAGGAUGCAUAGUAUUUUCAAA, UCCUGGAUCAGCUUGCAUUGUAUAUAGUUA, UCCUGGAUGUCCUUGCAUAGUUUUUACUUA, UCCUGGAUGUCGUUGCAUAGAUAUUAGUUA, UCCUGGAUCAGGAAGCAUAGUAUUUUCAAA, UCCUGGAUGUCCAUGCAUAGUAUUUAGAUA, UCCUGGAUGUCGAACGUAAGAAUUUAGUAA, UCCUGGAUGUCCUUCGUUAGUAUUUAGUUA, UCCUGGAACUCGUUGCAUAGUAUUUAGUUA

— the supplement of paper PMC10338343
